High-throughput results (PubChem BioAssay)
Shown are actives, neighbours in structure and some others; about 12% of the full set was active somewhere.
PLK1 PBD inh: inhibitors of human PLK1 polo-box domain binding; Plk1 PBD binding of FITC phosphopeptide, fluorescence polarization; AID 720504; Potency, µM, without a hit: max response, negative = inhibition, usual class: inhibitors; P53350; actives 2.8% (n = 360,000); note: potency is the fitted concentration of half-maximal effect; series mostly up to about 57 µM; % is set by controls: 0 for no effect and ±100 for the full control effect; nearly all actives have a fitted effect of over 65% in size
BAZ2B inh: inhibitors of human BAZ2B bromodomain | Q9UIF8 | AlphaScreen BAZ2B-H3K14Ac peptide displacement | Potency, µM (series often up to 114 µM), inactives show at the highest dose activity change, negative = inhibition, hits mostly inhibitors | actives 4.4% (n = 360,000) | AID 504333; note: potency is the fitted concentration of half-maximal effect; % is set by controls: 0 for no effect and ±100 for the full control effect; nearly all actives have a fitted effect of over 60% in size
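Protein-peptide AlphaScreen: BAZ2B 50 nM, b-H3K14Ac 50 nM, 1x PBS pH 7.4 + 0.01% Tween-20. Preincubation 30 min RT; cpd 30 min RT (top 110 uM); beads 20 min RT, light-protected.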
JMJD2A Tudor: JMJD2A Tudor domain (human) inhibition; actives 4.4% (n = 390,000); AlphaScreen JMJD2A-Tudor / H3K4me3 peptide binding; Potency, µM (doses to about 114 µM), for the others: at the highest dose activity change, negative = inhibition, hits mostly inhibitors; O75164; note: potency is the fitted concentration of half-maximal effect; % is set by controls: 0 for no effect and ±100 for the full control effect; nearly all actives have a fitted effect of over 50% in size
G9a inh: inhibitors of human histone lysine methyltransferase G9a; actives 8.8% (n = 350,000); Potency, µM (highest dose often 102 µM), without a hit: top-dose activity, negative = inhibition, actives largely listed as inhibitors; G9a H3K9 monomethylation, AlphaScreen, 2 h; Q96KQ7; note: potency is the fitted concentration of half-maximal effect; % is set by controls: 0 for no effect and ±100 for the full control effect; nearly all actives have a fitted effect of over 75% in size
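Readings reflect AlphaScreen signal from monomethyl-H3K9 antibody detection. HMT at 20 nM; substrate b-H3K9 500 nM; cofactor SAM 20 uM; 2 h RT reaction; compounds tested as titrations in qHTS with 15 min preincubation.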
HP1b chromo inh: blocks HP1-beta chromodomain binding to methylated histone tails; P83916; AlphaScreen HP1-beta / biotin-H3K9me3 peptide binding; actives 0.56% (n = 390,000); Potency, µM (highest dose often 114 µM), inactives show at the top dose activity change, negative = inhibition, actives largely listed as inhibitors; note: potency is the fitted concentration of half-maximal effect; nearly all actives have a fitted effect of over 70% in size
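HP1-beta protein (50 nM final) preincubated 30 min at room temperature with biotinylated H3(1-18)K9me3 peptide (50 nM) in PBS pH 7.4, 0.01% Tween-20, then compound added for 30 min. AlphaScreen streptavidin donor/nickel chelate acceptor beads (10 ug/mL final), 30 min dark, luminescence read.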
PI5P4Ka inh: inhibitors of human PI5P4K alpha | P48426 | PI5P4Kalpha enzyme, ADP-Glo luminescence, 60 min; stronger effect = lower value | max response, % | actives 1.2% (n = 330,000); active = max response of -50% or lower; inconclusive = between -30% and -50%; inactive = -30% or higher; note: value at the top dose of about 77 µM; % is set by controls: 0 for no effect and ±100 for the full control effect
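Quantitative HTS of the MLSMR library against PI5P4Kalpha with substrate. ATP added last at 5 microM final; room temperature, 60 minutes. Remaining ATP depleted, ADP converted and read as luminescence.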
The depositor's hits bear a star; ? = inconclusive; . = no result given; ! = repeats disagree; [ ] = remark or other dose. Unless noted, calls come from the whole dose curve; as a rule, active = well fitted curve in the direction sought with a large enough effect; inconclusive = small, poorly fitted or top-dose-only effect, or another doubt; inactive = no such curve, though single readings can be large; an effect the other way counts as inactive or inconclusive.

SMILES | PLK1 PBD inh | BAZ2B inh | JMJD2A Tudor | G9a inh | HP1b chromo inh | PI5P4Ka inh
O=c1oc2c(CN3CCCCC3)c(O)ccc2cc1-c1nc2ccccc2[nH]1 | 26.7µM* | 9.4% | -2.6% | 13.6%[12.7 µM] | 44.1% | .
CC(CCN1CCN(c2ccc(F)cc2)CC1)c1ccccc1 (centres undefined) | -13.6% | ? | ? | . | 10.7% | -7.1
Cc1ccc(C)c(NC(=O)c2cc(=O)c3cc(C)cc(C)c3o2)c1 | . | -2.5% | -6.9% | 4.6%[59 µM] | 43.1% | .
Cc1ccc[n+](-c2nc([O-])sc2C=O)c1 | 13.4µM* | ? | -23.3%[11.4 µM] | ? | -15.0% | ?
O=C(CCC(=O)N1CCOCC1)NCc1cccc(C(F)(F)F)c1 | -3.3% | -2.5% | -1.3% | 2.6%[12.7 µM] | 41.4% | 8.8
Cc1ccc(C(=O)CSc2ncc3c(n2)-c2ccccc2N(Cc2ccc(Cl)cc2)S3(=O)=O)cc1 | . | 1.9% | -1.3% | -7.1%[59 µM] | 24.0% | .
CC1=NN(c2ccc(C(=O)O)c(N)c2)C(=O)C1 | -9.3% | 39.8µM* | 50.1µM* | 4.47µM* | 70.8µM* | -1.9
CCOC(=O)C1(C)Oc2ccccc2C(c2ccc(OC)cc2)=C1C(=O)OC (centres undefined) | -4.8% | . | 17.3% | 36.9% | 65.4% | 21.8
CCOC(=O)c1c(NC(=S)NNS(=O)(=O)c2ccc(Br)cc2)sc2c1CCCCC2 | 26.7µM* | -4.0% | -27.4% | . | 0.2% | -14.7
CCOc1ccc(NC(=S)N(CCc2c(C)[nH]c3ccc(C)cc23)Cc2ccco2)cc1 | -3.4% | -6.4% | ? | 70.8µM* | -4.3% | 2.9
CCOc1ccc(NC(=O)CSc2nc(N)c(-c3ccccc3)c(=O)[nH]2)cc1 | ? | -16.4% | -21.3% | -2.4% | -11.0% | -10.7
O=C(O)c1ccc(NC(=S)NC(=O)c2cncc(Br)c2)cc1 | -29.2% | ? | -8.1% | 39.8µM* | -0.8% | -9.6
CC1Cc2ccccc2N1S(=O)(=O)c1cccc(C(=O)N2CC(=O)Nc3ccccc32)c1 (centres undefined) | -12.3% | -1.5% | -27.0% | 70.8µM* | 15.9% | -7.1
Cc1nc(C)c(C(=O)O)c(-c2ccsc2)c1C(=O)O | -3.5% | -5.0% | -15.2% | 50.1µM* | 10.1% | -0.9
CCOc1ccc(NC(=S)NC(=O)c2c(Cl)cnn2CC)c([N+](=O)[O-])c1 | -2.4% | ? | ? | ? | -15.7% | -1.7
CN(C)S(=O)(=O)Nc1cccc(-c2cn3c(n2)SCC3)c1 | ? | -33.9% | -23.7% | 2.9% | -1.9%[57 µM] | -1.8
O=C(c1cc(Br)ccc1O)N(Cc1ccco1)Cc1cccs1 | . | . | -27.7%[57.1 µM] | . | -2.7%[57 µM] | .
C=CCn1c(C(CC(C)C)CC(C)O)n[nH]c1=S (centres undefined) | -22.6% | -0.6% | 8.91µM* | 28.2µM* | -23.4% | -7.0
COC(=O)c1ccc(-n2c(C)cc(C(=O)CSc3ccc(NC(C)=O)cc3)c2C)cc1 | 13.4µM* | ? | ? | ? | -24.1% | -4.2
O=C1/C(=C/c2cccc(Br)c2)SC(=S)N1/N=C/c1cc([N+](=O)[O-])ccc1O | 18.9µM* | 35.5µM* | ? | 39.8µM* | -3.7% | -28.2
O=C(Cc1cccs1)NC(Cc1c[nH]c2ccccc12)C(=O)O (centres undefined) | 1.3% | -17.9% | 22.4µM* | 56.2µM* | 2.0% | -1.5
O=C(NC1CCC(=O)N(CCOc2ccccc2)CC1)OCc1ccccc1 (centres undefined) | -4.7% | -9.7% | -7.6% | 10.9% | 31.4% | 0.4
NNC(=O)C1CC(O)CN1S(=O)(=O)c1ccc2ccccc2c1 (centres undefined) | 1.2% | 3.5% | -4.4% | -8.4%[12.7 µM] | 41.3% | 2.2
Cc1cccc(C)c1OCc1cc(C(=O)N2CCN(c3ccc(F)cc3)CC2)no1 | 3.6% | -33.8% | 4.7% | -11.4% | -9.6% | 11.3
COc1cc(OC)cc(C(=O)NCCc2csc(-c3ccc(C(F)(F)F)cc3)n2)c1 | . | 3.9% | -15.5% | 9.0%[59 µM] | 20.7%[57 µM] | .
SMILES | PLK1 PBD inh | BAZ2B inh | JMJD2A Tudor | G9a inh | HP1b chromo inh | PI5P4Ka inh
CC1=NN(c2ccccc2)C(=O)/C1=C\C=C1/N(C)c2ccccc2C1(C)C | 25.1% | 10µM* | 31.6µM* | 11.2µM* | ? | -2.1
C/C=C(\C)CN1CCN(c2cccc(C)c2C)CC1 | -11.4% | 1.3% | -4.8% | -29.1%[59 µM] | 29.2% | .
CC(C)NC(=O)c1sc2nc3c(c(-c4cccs4)c2c1N)CN(C)CC3 | -12.4% | 8.4% | -26.2% | 14.3%[12.7 µM] | 24.6% | -5.9
Oc1c(C(c2ccccc2Cl)N2CCCC2)ccc2cccnc12 (centres undefined) | 7.52µM* | 20µM* | 20µM* | 11.2µM* | -35.4% | -3.7
Cc1ccc(C2CC(c3cccs3)=NN2C(=O)CCl)cc1 (centres undefined) | ? | -1.3% | -10.0% | -30.9% | 16.9%[57 µM] | -2.4
O=C(O)C1Sc2[nH]c(=O)sc2C2c3cc(Br)ccc3OC(=O)C12 (centres undefined) | 29.9µM* | ? | -28.4% | . | ? | -28.7
C=C1CCN([C@@H](C)C(=O)NCc2ccc(Cl)cc2)S(=O)(=O)c2ccccc21 | -15.0% | 5.5% | -12.1% | ? | 22.8% | -0.9
Cc1cccc(N(CC(=O)NC2CCCCC2)C(=O)Cn2nnc(-c3ccc(C)o3)n2)c1 | -7.7% | -15.1% | -16.7% | 44.7µM* | 10.8% | -16.7
C/C(CC(=O)N1CCN(C=O)CC1)=N\NC(=O)c1ccc([N+](=O)[O-])cc1 | -15.3% | -0.2% | -7.4% | 10µM* | 32.5% | 6.0
Cc1ccc(C)c(NC(=O)CSc2nc(-c3ccccc3)c(C#N)c(=O)[nH]2)c1 | . | 7.2% | -4.3% | 5.2%[59 µM] | 28.5% | .
CCOc1cc(S(=O)(=O)NCCc2c(C)[nH]c3ccc(C)cc23)ccc1Br | . | ? | ? | ? | -3.2% | .
Cc1cc(C)n(CCc2nc(-c3ccco3)cs2)n1 | 15.8µM* | 50.1µM* | 50.1µM* | 3.55µM* | ? | .
CN1CCC(N(C)C(=S)NC(=O)C23CC4CC(CC(C4)C2)C3)CC1 | -26.4% | 10.1% | -4.4% | 39.8µM* | -10.7% | -24.8
CCC(=O)N1CCc2cc(Br)cc(S(=O)(=O)NCc3ccccc3OC)c21 | 2.6% | -1.5% | -10.9% | 8.4% | -2.4% | 2.1
COc1ccc(-n2nc3c(c2NC(=O)C24CC5CC(CC(C5)C2)C4)CS(=O)C3)cc1 (centres undefined) | -13.6% | -4.7% | -12.1% | 79.4µM* | 35.6% | -3.1
Oc1ccc2ccccc2c1/C=N/c1nccs1 | 18.9µM* | ? | -13.0%[57.1 µM] | ? | -16.7% | 2.8
O=C(COC(=O)c1cc(Br)ccc1O)NNC(=O)c1cccs1 | -8.1% | 5.3% | -15.0% | 18.6%[12.7 µM] | 10.2% | -4.6
O=C1CCC2(CCCCC2)N1 | -2.4% | . | -3.4% | . | 40.5% | 6.1
C#CCSc1nnc(CSc2nc3ccccc3s2)n1-c1ccccc1 | -1.6% | -7.0% | -19.8% | ? | 40.7% | -12.9
C#Cc1ccc([C@H]2C=C(C(=O)O)O[C@@H](OCCCCO)C2)cc1 | -15.6% | . | -14.8% | . | 43.2% | -17.2
COc1ccc(CNC(=O)CSc2nc(-c3ccc(OC)c(OC)c3)cc(C(F)(F)F)n2)cc1 | . | ? | -6.9% | -33.2%[59 µM] | 38.6% | .
Cc1cccc(Nc2nnc(SCC(O)=C(C#N)c3nc4ccccc4[nH]3)s2)c1 | -23.7% | . | -12.4% | . | 9.7% | -61.0*
COc1ccc(-c2cc(-c3c(O)c(OC)c4occc4c3OC)[nH]n2)cc1OC | -4.4% | ? | 56.2µM* | -5.6%[0.0925 µM] | ? | .
